Eight molecules from PubChem BioAssay (Tox21) can be followed below.

Results filed as inconclusive are left out. A structure can be active in one record and inactive in another. Activity calls are given as the source filed them. Unless noted, calls come from the whole dose curve; as a rule, active = well fitted curve in the direction sought with a large enough effect in the repeat runs; inconclusive = weak or mixed curves; inactive = no such curve, though single readings can be large; an effect the other way counts as inactive or inconclusive.

A short description of test [1]: qHTS assay to identify small molecule antagonists of the estrogen receptor alpha (ER-alpha) signaling pathway using the BG1 cell line in the presence of 0.1 nM 17-beta-estradiol - cell viability counter screen (AID 1259241). Note: nearly all actives have a fitted effect of over 40% in size. The procedure, abridged: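 Cytotoxicity counter-screen: live-cell protease activity measured by fluorescence (30 min reagent step) in the same wells. Cells were VM7Luc4E2 with endogenous ER-alpha and ERE-driven luciferase, treated 22 hr at 37C alongside 0.1 nM 17beta-estradiol final.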

Test [2] can be described thus: qHTS assay to identify small molecule antagonists of the androgen receptor (AR) signaling pathway using the MDA cell line in the presence of 0.5 nM R1881 - cell viability counter screen (AID 1259242). Note: nearly all actives have a fitted effect of over 45% in size. In short, it runs like this: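 qHTS format. MDA-kb2 (MMTV-luc, AR/GR responsive) + cpd + 0.5 nM R1881 final, 16 hr 37C/0% CO2 → CellTiter-Fluor 30 min → fluorescence intensity.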

For test [3], the target named is Androgen receptor (Homo sapiens) (UniProt P10275). In words: qHTS assay to identify small molecule antagonists of the androgen receptor (AR) signaling pathway using the MDA cell line in the presence of 0.5 nM R1881 (AID 1259243). Note: nearly all actives have a fitted effect of over 50% in size. In short, it runs like this:
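Antagonist mode quantitative HTS in MDA-kb2 MMTV-luciferase cells, agonist R1881 at 0.5 nM final, 16 hr exposure at 37C and 0% CO2, luminescent detection.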

For test [4], the target named is Estrogen receptor (Homo sapiens) (UniProt P03372). In words: qHTS assay to identify small molecule antagonists of the estrogen receptor alpha (ER-alpha) signaling pathway using the BG1 cell line in the presence of 0.1 nM 17-beta-estradiol (AID 1259244). Note: nearly all actives have a fitted effect of over 50% in size. In short, it runs like this:
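Reporter is a stably transfected luciferase under four estrogen responsive elements in VM7Luc4E2 cells expressing native full-length ER-alpha; inhibition of 0.1 nM (final) 17beta-estradiol-driven signal over 22 h is read by luminescence.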

Test [5] is described as follows: qHTS assay to identify small molecule phospholipidosis (PLD) inducers (AID 1259344; active = well fitted curve in the direction sought with a large enough effect; an effect the other way counts as inactive or inconclusive). The procedure, abridged:
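Phospholipid accumulation was scored by imaging: fixed, Hoechst-counterstained HepG2 cells stained with LipidTOX Red after 24 h compound exposure at 37 C. Read-outs were pit count and pit intensity per well or per cell, with amiodarone and DMSO controls.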

Test [6] can be described thus: qHTS assay to identify small molecule HDAC inhibitors (AID 1259364).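 Note: wild-type HCT-116 cells with endogenous class I/II HDAC activity; top concentration of the series differs between compounds; nearly all actives have a fitted effect of over 45% in size.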 The procedure, abridged:
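Quantitative high-throughput format: overnight-seeded HCT-116 cells got compounds for 2 hr at 37C; HDAC-Glo I/II reagent added, 30 min RT, luminescence measured.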

The nature of test [7]: qHTS assay to identify small molecule HDAC inhibitors - cell viability counter screen (AID 1259365). Note: series mostly up to about 92 µM; nearly all actives have a fitted effect of over 50% in size. In short, it runs like this: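 CellTiter-Glo luminescence (30 min, room temperature) reported viability after a 2 h compound exposure at 37 C. Cells: wild-type HCT-116, 1,500 per well, seeded the night before.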
Test [8] in a line: qHTS assay to identify small molecule agonists of the sonic hedgehog signaling (Shh) pathway - cell viability counter screen (AID 1259366). Note: nearly all actives have a fitted effect of over 50% in size. In short, it runs like this: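 Cytotoxicity counter screen: CellTiter-Fluor reagent added after 23 h compound exposure, then 1 h at 37C and fluorescence read. Cells were 3T3 Gli1-Luc, seeded 2,000 per well and dosed 4 h post-plating.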
A short description of test [9]: qHTS assay to identify small molecule antagonists of the sonic hedgehog signaling (Shh) pathway - cell viability counter screen (AID 1259367). Note: nearly all actives have a fitted effect of over 55% in size. In short, it runs like this:
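Viability was read by CellTiter-Fluor fluorescence in the same wells, reagent added 23 hr into compound treatment and incubated 1 hr at 37C. The 3T3 Gli1-Luc reporter cells (2,000/well) received conditioned medium after compound and ran 24 hr.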

Test [10] in a line: qHTS assay to identify small molecule agonists of the sonic hedgehog signaling (Shh) pathway (AID 1259368; calls by dose curve;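 note: NIH/3T3-derived 3T3Gli1-Luc cells carrying a stable Gli1-driven firefly luciferase reporter; series mostly up to about 92 µM; nearly all actives have a fitted effect of over 15% in size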). The procedure, abridged: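 Quantitative high-throughput format using a Gli1-driven firefly luciferase reporter line derived from NIH/3T3 cells. After a 24 hr compound treatment at 37 C and 5% CO2, luminescence reported Gli1 response element activity.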
A short description of test [11]: qHTS assay to identify small molecule antagonists of the sonic hedgehog signaling (Shh) pathway (AID 1259369; calls by dose curve; note: nearly all actives have a fitted effect of over 45% in size; note: potency is the fitted concentration of half-maximal effect). In short, it runs like this:
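Stable Gli1-Luc reporter NIH/3T3 clone; quantitative HTS in stimulated mode with conditioned medium. Luminescence measured after 24hr compound treatment at 37 C.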

Test [12] can be described thus: qHTS assay to identify small molecule agonists of the androgen receptor (AR) signaling pathway in the presence of an antagonist - cell viability counter screen (AID 1259379).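 Note: MDA-kb2 human breast cancer cells carrying an MMTV luciferase reporter; series mostly up to about 92 µM; nearly all actives have a fitted effect of over 25% in size.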 In short, it runs like this:
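Nilutamide-containing (3.0uM final) MDA-kb2 cultures, 3,000 cells/well, were treated with compounds across 15 concentrations. After 16 hr at 37C with no CO2, cell viability was determined by CellTiter-Fluor fluorescence in the luciferase assay wells.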

Test [13] is described as follows: qHTS assay to identify small molecule agonists of the estrogen receptor beta (ER-beta) signaling pathway - cell viability counter screen (AID 1259380). Note: nearly all actives have a fitted effect of over 30% in size. In short, it runs like this:
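Steps: plate ER-beta-UAS-bla HEK293T cells, rest 6 hr; add compounds in DMSO; incubate 16 hr at 37C, 5% CO2; add FRET substrate 2 hr; add CellTiter-Glo, wait 30 min at room temperature; read luminescence.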

Test [14] is described as follows: qHTS assay to identify small molecule antagonists of the estrogen receptor beta (ER-beta) signaling pathway - cell viability counter screen (AID 1259382). Note: series mostly up to about 92 µM; nearly all actives have a fitted effect of over 55% in size. In short, it runs like this:
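Viability is scored by CellTiter-Glo luminescence (30 min, room temperature) in ER-beta-UAS-bla HEK293T wells already read for reporter fluorescence. Compound exposure lasts 16 hr at 37C alongside 1nM 17-beta-estradiol in charcoal-stripped serum medium.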

In test [15] the target is Estrogen receptor (Homo sapiens) (UniProt P03372). The test can be described thus: qHTS assay to identify small molecule agonists of the estrogen receptor alpha (ER-alpha) signaling pathway in the presence of an antagonist (AID 1259383; calls by dose curve; note: top concentration of the series differs between compounds; nearly all actives have a fitted effect of over 15% in size). The procedure, abridged:
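Readout was ERE-driven luciferase luminescence in VM7Luc4E2 cells, which express full-length ER-alpha endogenously. Compounds were tested at 15 concentrations for 22hr alongside 10.0nM ICI-182,780 (final concentration).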

A short description of test [16]: qHTS assay to identify small molecule agonists or antagonists of the thyroid stimulating hormone receptor (TSHR) signaling pathway - wild type cell line counter screen (AID 1259384; calls by dose curve). The procedure, abridged: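 Counter screen in untransfected Hek293: compounds (15-point titration, triplicate) plus phosphodiesterase inhibitor Ro20-1724 added after 18 h plating; 30 min RT. Intracellular cAMP via competitive d2/cryptate immunoassay, 1 h incubation.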

The target in test [17] is Thyrotropin receptor (Homo sapiens) (UniProt P16473). The test can be described thus: qHTS assay to identify small molecule antagonists of the thyroid stimulating hormone receptor (TSHR) signaling pathway (AID 1259385; calls by dose curve; note: nearly all actives have a fitted effect of over 20% in size). In short, it runs like this:
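Antagonist mode: compound-treated TSHR-expressing HEK293 cells were stimulated with 1.5 ng/mL TSH (final) in presence of Ro20-1724 for 30 min at RT. HTRF cAMP detection after 1 h; each compound tested at 15 concentrations, triplicate.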

The nature of test [18]: qHTS assay to identify small molecule agonists of the estrogen receptor alpha (ER-alpha) signaling pathway in the presence of an antagonist - cell viability counter screen (AID 1259386).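 Note: series mostly up to about 92 µM; cells exposed to compounds for 22 h at 37 °C before the viability read; nearly all actives have a fitted effect of over 30% in size.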 In short, it runs like this: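 In this counter screen, compound effects on VM7Luc4E2 viability were tested in the presence of the antagonist ICI-182,780 at 10.0nM final. Compounds were dosed at 15 concentrations, exposure lasted 22hr, and the CellTiter-Fluor signal was read.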

Test [19] has as its target Estrogen receptor beta (Homo sapiens) (UniProt Q92731). In words: qHTS assay to identify small molecule agonists of the estrogen receptor beta (ER-beta) signaling pathway (AID 1259377; active = well fitted activation curve with a large enough effect in the signal ratio in the repeat runs, not every such curve was filed as active; the % refers to the signal ratio). In short, it runs like this: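 Ratiometric beta-lactamase FRET read-out came after 2 h substrate loading at room temperature. It followed 16 h compound treatment at 37C of GripTite HEK293T cells carrying a UAS-bla reporter, plated in 2% charcoal-stripped FBS medium.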

The target is the same in test [20]. In words: qHTS assay to identify small molecule antagonists of the estrogen receptor beta (ER-beta) signaling pathway (AID 1259378; active = well fitted inhibition curve with a large enough effect in the signal ratio in the repeat runs, not every such curve was filed as active; the % refers to the signal ratio). In short, it runs like this:
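Antagonist mode: compounds added to beta-lactamase reporter HEK293T ER-beta-UAS cells stimulated with E2 (1nM final), 16 hr at 37C. LiveBLAzer B/G FRET substrate, 2 hours room temperature, fluorescence read-out.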
% is set by controls: 0 for no effect and ±100 for the full control effect.

Sequence of Estrogen receptor beta (Homo sapiens) (Q92731 whole entry, looked up): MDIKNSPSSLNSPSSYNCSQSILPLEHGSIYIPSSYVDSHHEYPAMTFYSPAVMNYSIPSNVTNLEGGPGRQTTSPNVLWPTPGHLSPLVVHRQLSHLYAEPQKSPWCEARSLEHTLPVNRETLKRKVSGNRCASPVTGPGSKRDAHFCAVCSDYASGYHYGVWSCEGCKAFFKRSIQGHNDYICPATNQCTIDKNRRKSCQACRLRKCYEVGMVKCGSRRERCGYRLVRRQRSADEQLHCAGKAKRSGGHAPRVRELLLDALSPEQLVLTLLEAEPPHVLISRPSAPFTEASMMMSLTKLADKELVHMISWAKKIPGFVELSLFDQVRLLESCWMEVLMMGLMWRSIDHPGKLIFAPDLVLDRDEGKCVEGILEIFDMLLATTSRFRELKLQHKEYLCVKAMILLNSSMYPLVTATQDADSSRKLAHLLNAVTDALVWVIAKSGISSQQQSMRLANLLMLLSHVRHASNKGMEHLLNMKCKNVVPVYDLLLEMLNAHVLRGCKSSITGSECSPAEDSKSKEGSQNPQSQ
Sequence of Androgen receptor (Homo sapiens) (P10275 whole entry, looked up): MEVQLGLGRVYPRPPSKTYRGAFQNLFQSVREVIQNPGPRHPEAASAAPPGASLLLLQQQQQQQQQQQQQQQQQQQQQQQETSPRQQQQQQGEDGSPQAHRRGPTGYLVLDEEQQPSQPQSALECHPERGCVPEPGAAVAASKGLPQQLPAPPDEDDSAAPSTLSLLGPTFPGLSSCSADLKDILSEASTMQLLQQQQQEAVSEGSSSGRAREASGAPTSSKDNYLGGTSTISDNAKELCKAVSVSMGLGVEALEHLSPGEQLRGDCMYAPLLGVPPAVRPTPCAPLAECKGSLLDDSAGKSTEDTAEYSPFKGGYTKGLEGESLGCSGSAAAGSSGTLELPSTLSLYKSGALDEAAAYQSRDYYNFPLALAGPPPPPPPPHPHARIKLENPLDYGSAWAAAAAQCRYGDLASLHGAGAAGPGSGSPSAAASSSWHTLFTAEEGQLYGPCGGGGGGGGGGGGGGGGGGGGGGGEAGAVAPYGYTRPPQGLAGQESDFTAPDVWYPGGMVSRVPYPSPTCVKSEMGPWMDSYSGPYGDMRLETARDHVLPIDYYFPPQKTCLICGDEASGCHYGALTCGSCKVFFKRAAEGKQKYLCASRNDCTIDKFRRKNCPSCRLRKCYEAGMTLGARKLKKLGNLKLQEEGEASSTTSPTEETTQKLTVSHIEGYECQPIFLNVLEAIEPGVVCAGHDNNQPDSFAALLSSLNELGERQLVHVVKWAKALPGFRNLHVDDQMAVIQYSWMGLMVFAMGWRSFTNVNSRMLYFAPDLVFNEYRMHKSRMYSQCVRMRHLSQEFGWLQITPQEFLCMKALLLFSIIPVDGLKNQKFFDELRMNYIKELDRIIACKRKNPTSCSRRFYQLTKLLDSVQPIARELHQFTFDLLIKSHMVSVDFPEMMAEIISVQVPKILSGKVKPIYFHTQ
Sequence of Estrogen receptor (Homo sapiens) (P03372 whole entry, looked up): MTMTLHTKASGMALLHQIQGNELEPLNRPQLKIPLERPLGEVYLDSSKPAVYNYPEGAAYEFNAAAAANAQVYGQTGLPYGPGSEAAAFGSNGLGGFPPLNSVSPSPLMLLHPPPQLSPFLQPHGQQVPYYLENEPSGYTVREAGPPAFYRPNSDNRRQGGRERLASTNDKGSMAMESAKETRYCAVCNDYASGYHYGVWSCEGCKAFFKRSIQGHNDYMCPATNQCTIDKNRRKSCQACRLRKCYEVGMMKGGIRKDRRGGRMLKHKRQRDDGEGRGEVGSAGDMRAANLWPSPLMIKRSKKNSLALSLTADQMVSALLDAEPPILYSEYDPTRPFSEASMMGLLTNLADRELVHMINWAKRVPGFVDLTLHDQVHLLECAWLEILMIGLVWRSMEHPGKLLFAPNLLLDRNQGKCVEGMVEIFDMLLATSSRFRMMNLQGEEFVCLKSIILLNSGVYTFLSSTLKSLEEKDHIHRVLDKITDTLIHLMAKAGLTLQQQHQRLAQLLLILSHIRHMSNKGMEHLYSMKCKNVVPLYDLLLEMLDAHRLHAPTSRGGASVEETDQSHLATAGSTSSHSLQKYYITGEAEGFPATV
Sequence of Thyrotropin receptor (Homo sapiens) (P16473 whole entry, looked up): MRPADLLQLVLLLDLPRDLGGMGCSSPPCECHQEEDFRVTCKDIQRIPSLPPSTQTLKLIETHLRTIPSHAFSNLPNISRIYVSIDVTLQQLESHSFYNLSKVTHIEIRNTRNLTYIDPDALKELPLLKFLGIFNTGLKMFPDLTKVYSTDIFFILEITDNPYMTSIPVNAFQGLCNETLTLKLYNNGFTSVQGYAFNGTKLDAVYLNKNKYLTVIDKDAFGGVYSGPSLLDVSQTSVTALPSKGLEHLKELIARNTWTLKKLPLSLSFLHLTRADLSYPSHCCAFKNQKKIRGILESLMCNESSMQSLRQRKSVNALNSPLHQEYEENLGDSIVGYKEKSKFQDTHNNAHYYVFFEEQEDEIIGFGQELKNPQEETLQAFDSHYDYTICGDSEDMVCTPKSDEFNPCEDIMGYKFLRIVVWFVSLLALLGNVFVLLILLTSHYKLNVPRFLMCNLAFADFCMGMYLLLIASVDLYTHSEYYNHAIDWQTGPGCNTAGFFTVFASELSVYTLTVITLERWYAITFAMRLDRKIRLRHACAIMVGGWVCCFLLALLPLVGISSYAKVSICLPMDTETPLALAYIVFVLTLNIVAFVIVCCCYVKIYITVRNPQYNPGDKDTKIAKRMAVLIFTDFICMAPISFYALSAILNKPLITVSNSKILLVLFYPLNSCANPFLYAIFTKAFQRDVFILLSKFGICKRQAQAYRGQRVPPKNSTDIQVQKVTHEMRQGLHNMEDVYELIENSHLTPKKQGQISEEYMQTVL

Take `Cc1nnc(NS(=O)(=O)c2ccc(N)cc2)s1`: the Potency entry in [1], in [2], in [3], in [4], in test [6] and in test [7] was “inactive” each time. In addition, the Potency entry in test [8], in [9], in test [10], in test [11], in [12] and in test [13] was “inactive” each time. The Potency result in test [14], in [15], in test [16], in test [17] and in test [18] was “inactive” each time. The outcome in [5] was inactive.
As to `COCN(COC)c1nc(N(COC)COC)nc(N(COC)COC)n1`, the Potency result in test [1], in test [2], in test [4], in test [6], in test [7] and in test [8] was “inactive” each time. The Potency result in test [9], in [10], in [11], in [19], in [20] and in [12] was “inactive” throughout. The Potency entry in test [13], in test [14], in test [15], in test [16], in test [17] and in test [18] was “inactive” in each case.
Turning to `O=C(Cl)c1ccc(C(=O)Cl)cc1`, the Potency result in test [1], in [2], in [4], in test [6], in test [7] and in [8] was “inactive” each time. Moreover, the Potency entry in test [9], in test [10], in test [11], in test [19], in test [12] and in [13] was “inactive” throughout. In addition, the Potency entry in [14], in test [15], in test [16], in test [17] and in [18] was “inactive” each time.
On to `CCCCCCC(=O)O`, for which the Potency entry in test [1], in [2], in [4], in test [6], in test [7] and in test [8] was “inactive” throughout. In addition, the Potency entry in test [9], in test [10], in [11], in test [19], in [12] and in [13] was “inactive” in each case. The Potency result in test [14], in [15], in [16], in [17] and in test [18] was “inactive” in each case.
Consider `CCCCCCCCCCCC(=O)N(C)CC(=O)O`, for which the Potency entry in test [1], in [2], in [4], in [6], in test [7] and in test [8] was “inactive” throughout. Besides, the Potency entry in test [9], in [10], in test [11], in test [19], in [12] and in [14] was “inactive” throughout. For the same molecule, the Potency result in test [15], in test [16], in test [17] and in test [18] was “inactive” each time. The activity change, negative = cytotoxicity in test [13] is -3.5% [at 8.39 µM] (inactive).
For the molecule `CC(C=O)Cc1ccc(C(C)(C)C)cc1` (configuration not stated), the Potency entry in [1], in test [2], in test [3], in test [6], in [8] and in [9] was “inactive” each time. The Potency entry in test [10], in test [11], in [19], in test [20], in test [12] and in test [13] was “inactive” throughout. The Potency result in [14], in [16], in test [17] and in test [18] was “inactive” throughout.
In the case of `COC(=O)/C=C\C(=O)OC`, the Potency entry in test [1], in [2], in test [6], in test [7], in test [8] and in test [9] was “inactive” each time. Also, the Potency result in test [10], in [11], in test [19], in test [12], in test [13] and in test [14] was “inactive” throughout. For the same molecule, the Potency result in test [16], in [17] and in test [18] was “inactive” throughout.
With `O=C(NCC1CCCCN1)c1cc(OCC(F)(F)F)ccc1OCC(F)(F)F` (configuration not stated), the Potency entry in [1], in test [2], in [6], in [8], in test [9] and in [10] was “inactive” each time. Also, the Potency result in test [12], in test [13], in test [14], in [16], in [17] and in test [18] was “inactive” throughout. For the same molecule, the result in test [5] was inactive. For the same molecule, the Potency in test [11] is 19 µM (active) and inactive.
